Results published in PubChem BioAssay (NCI).
About 83,000 compounds went through this panel and 20% of them were active in at least one assay; those are over-represented in the sample as a whole.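 Assay: single dose, 48 h. Readout: percent growth (0 = no net growth; negative = cell death). Active: <10.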 Unmarked numbers belong to inactive results. Activity calls are given as the source filed them.

Tested on: MDA-MB-231 breast
Assay: NCI-60 one-dose screen, 48 h (100 = growth as untreated, 0 = no growth, -100 = all killed)
Settings: 10 µM unless noted

SMILES | growth
CC(C)Cc1nc(Nc2ccccc2)[nH]c(=O)c1C#N | 47.9%
CN(C)/C(N)=N/N=C(\c1ccccc1)c1ccccn1 | 88.1%
CS(=O)(=O)Nc1cc(-c2ccc3ncnc(Nc4ccc5c(cnn5Cc5ccccc5F)c4)c3c2)cnc1Cl | 36.1%
Nc1cc(-c2ccc(Cl)cc2)nn1-c1nnc(/C=C/c2ccco2)c(=O)[nH]1 | 74.2%
CCCN(CCSSCCNc1nc(N(C)O)nc(N(C)O)n1)c1nc(N(C)O)nc(N(C)O)n1 | 66.6%
Cc1nc([P+](c2ccccc2)(c2ccccc2)c2ccccc2)c(N2CCCCC2)o1 | 43.5%
CCN(CC)CCn1c2ccc(OC)cc2c2sc3cc(O)ccc3c(=O)c21 | 54.1%
O=C(NCCCCCCNC(=O)OCc1ccc2c(Cl)cc(Cl)c(O)c2n1)OCc1ccc2c(Cl)cc(Cl)c(O)c2n1 | -92.7% (active)
O=C(Nc1cccnc1Nc1ccc(Cl)cc1)c1cn(Cc2cccc(Oc3ccccc3)c2)nn1 | 53.3%
Cc1ccc2c(c1)sc1nc(-c3c[nH]c4ccccc34)c(Nc3ccccc3)n12 | 93%
CN1c2ccccc2S(=O)(=O)n2c(SCC(=O)Nc3nc4ccc(F)cc4s3)nnc21 | 103%
COC12C=C/C(=C(/C(=O)OCc3csc(SC)n3)C(=O)CCCCCCCCC3(OC)C=C/C(=C(/C(=O)OCc4cnc(SC)s4)C(=O)CCCCCCCC1)O3)O2 (centres undefined) | 19.1%
Nc1[nH]nc2nc(-c3ccccc3)n3c4ccccc4nc3c12 | 97.9%
CS(=O)/C(C#N)=C\C=C\c1cccc(Cl)c1 (centres undefined) | 40.6%
CN(C)CCCC1(c2ccc(F)cc2)OCc2cc(-c3csc4ccccc34)ccc21 (centres undefined) | 10.6%
COCCn1cc(-c2csc(-c3c[nH]c4ccccc34)n2)c2cccnc21 | 35%
O=S(=O)(NCCNc1nccc(-c2c(-c3ccc(F)c(O)c3)nc3sccn23)n1)c1ccc(Cl)cc1 | 50.1%
Cc1cccc(NC(=O)N/C(N)=N/c2nc3ccccc3s2)c1 | 58.8%
N#Cc1c(-c2cccc(Cl)c2)cc(-c2cccnc2)[nH]c1=O | 81.9%
C=CC(CC(c1ccccc1)(c1ccccc1)c1ccccc1)N(CC)CC (centres undefined) | 53.4%
C/C(=C(\c1ccc(OCCN2CCCCCC2)cc1)c1ccc(OC(=O)c2ccccc2)cc1)c1ccc(Cl)cc1 | 51.1%
O=C(/C=C/c1ccccc1)c1ccc(-n2cc(CN3CCN(c4cc5c(cc4F)c(=O)c(C(=O)O)cn5C4CC4)CC3)nn2)cc1 | 89.4%
CCCCCCCCCCCCCCCCCCOc1ccccc1CC(=O)NCC[N+](C)(C)C | 46.7%
CCN(CC)CCOc1ccc(/C(=C(\C)Cc2ccc(OC)cc2)c2ccc(OC(=O)NCc3ccccc3)cc2)cc1 | 76.3%
COc1cc([C@@H](CCO)C[C@H](C)c2ccc3ccccc3c2)cc(OC)c1OC | 43.8%
CCOC(=O)/C(=C(/C)NCC(C)C)c1cc(O)c(O)c2c(C)cc(=O)[nH]c12 | 61.3%
COc1ccc(/C=C2\c3cc(OC)c(OC)c(OC)c3CC[C@@H]2O)cc1F | 28.8%
O=c1oc2c(cc1-c1ccccc1)c[n+]([O-])c1ccccc21 | 91.8%
CN1C(=O)/C(=C/c2ccc(C(=O)Nc3ncc(Cc4cccc(C(F)(F)F)c4)s3)cc2)SC1=S | 69.1%

Tested on: RXF 393 renal
Assay: as above
Settings: 10 µM unless noted

SMILES | growth
O=C(Nc1ncc(Cc2ccccc2)s1)c1sc2ccccc2c1Cl | -5.07% (active)
Cc1ccccc1N1CCN(C(=S)c2ccccc2)CC1 | 96.6%
CC(C)(C)c1ccc(S(=O)(=O)Oc2ccc(-c3sc4cc(OS(=O)(=O)c5ccc(C(C)(C)C)cc5)ccc4c3C(=O)c3ccc(OCCN4CCCCC4)cc3)cc2)cc1 | 103%
CCn1cc(C(=O)N/N=C/c2ccccc2)c(=O)c2cc(F)c(N3CCNC(C)C3)c(F)c21 (centres undefined) | -61.3% (active)
COC1/C=C/OC2(C)Oc3c(C)c(O)c4c(O)c(c(/C=N/N(c5ccccc5)c5ccccc5)c(O)c4c3C2=O)NC(=O)C(C)=C/C=C/C(C)C(O)C(C)C(O)C(C)C(OC(C)=O)C1C (centres undefined) | -53.5% (active)
CS(=O)(=O)c1ccc(-c2nc3ccccc3n2CC(=O)N/N=C/c2ccccc2)cc1 | 116%
CC(=O)O[C@H]1CC[C@]2(C)[C@H]3CC=C4[C@@H]5CC(C)(C)CC[C@]5(C(=O)N5CCN(CCC#N)CC5)CC[C@@]4(C)[C@]3(C)CC[C@H]2C1(C)C | 74.3%
C[N+]1=C(/C=C/c2ccccc2Cl)C(C)(C)c2ccccc21 | 89.2%
COC(=O)/C=C1/SC(=Nc2ccc(F)cc2)N(CCc2c[nH]c3ccc(O)cc23)C1=O | 32%
Cc1c2ccccc2nc2cc3c(cc12)[C@H]1CC[C@]2(C)C(=O)CC[C@H]2[C@@H]1CC3 | 101%
O=C(/C=C/C12c3ccccc3C(c3ccccc31)C1C(=O)NC(=O)C12)c1ccco1 (centres undefined) | 1.72% (active)
CC(C)Cc1nc(Nc2ccccc2)[nH]c(=O)c1C#N | 67.4%
CN(C)/C(N)=N/N=C(\c1ccccc1)c1ccccn1 | 98.5%
CS(=O)(=O)Nc1cc(-c2ccc3ncnc(Nc4ccc5c(cnn5Cc5ccccc5F)c4)c3c2)cnc1Cl | 20.2%
Nc1cc(-c2ccc(Cl)cc2)nn1-c1nnc(/C=C/c2ccco2)c(=O)[nH]1 | 67.8%
CCCN(CCSSCCNc1nc(N(C)O)nc(N(C)O)n1)c1nc(N(C)O)nc(N(C)O)n1 | 72.9%
Cc1nc([P+](c2ccccc2)(c2ccccc2)c2ccccc2)c(N2CCCCC2)o1 | 67%
CCN(CC)CCn1c2ccc(OC)cc2c2sc3cc(O)ccc3c(=O)c21 | 27.5%
O=C(NCCCCCCNC(=O)OCc1ccc2c(Cl)cc(Cl)c(O)c2n1)OCc1ccc2c(Cl)cc(Cl)c(O)c2n1 | -87% (active)
O=C(Nc1cccnc1Nc1ccc(Cl)cc1)c1cn(Cc2cccc(Oc3ccccc3)c2)nn1 | 44.1%

SMILES | growth
Cc1ccc2c(c1)sc1nc(-c3c[nH]c4ccccc34)c(Nc3ccccc3)n12 | 111%
CN1c2ccccc2S(=O)(=O)n2c(SCC(=O)Nc3nc4ccc(F)cc4s3)nnc21 | -23.2% (active)
COC12C=C/C(=C(/C(=O)OCc3csc(SC)n3)C(=O)CCCCCCCCC3(OC)C=C/C(=C(/C(=O)OCc4cnc(SC)s4)C(=O)CCCCCCCC1)O3)O2 (centres undefined) | -35.4% (active)
Nc1[nH]nc2nc(-c3ccccc3)n3c4ccccc4nc3c12 | 93.9%
CS(=O)/C(C#N)=C\C=C\c1cccc(Cl)c1 (centres undefined) | 49.5%
CN(C)CCCC1(c2ccc(F)cc2)OCc2cc(-c3csc4ccccc34)ccc21 (centres undefined) | 4.01% (active)
COCCn1cc(-c2csc(-c3c[nH]c4ccccc34)n2)c2cccnc21 | 72.2%
O=S(=O)(NCCNc1nccc(-c2c(-c3ccc(F)c(O)c3)nc3sccn23)n1)c1ccc(Cl)cc1 | 25%
Cc1cccc(NC(=O)N/C(N)=N/c2nc3ccccc3s2)c1 | 26.3%
N#Cc1c(-c2cccc(Cl)c2)cc(-c2cccnc2)[nH]c1=O | 100%
C=CC(CC(c1ccccc1)(c1ccccc1)c1ccccc1)N(CC)CC (centres undefined) | 40.6%
C/C(=C(\c1ccc(OCCN2CCCCCC2)cc1)c1ccc(OC(=O)c2ccccc2)cc1)c1ccc(Cl)cc1 | 19%
O=C(/C=C/c1ccccc1)c1ccc(-n2cc(CN3CCN(c4cc5c(cc4F)c(=O)c(C(=O)O)cn5C4CC4)CC3)nn2)cc1 | 58.3%
CCCCCCCCCCCCCCCCCCOc1ccccc1CC(=O)NCC[N+](C)(C)C | -39.7% (active)
CCN(CC)CCOc1ccc(/C(=C(\C)Cc2ccc(OC)cc2)c2ccc(OC(=O)NCc3ccccc3)cc2)cc1 | 59.7%
COc1cc([C@@H](CCO)C[C@H](C)c2ccc3ccccc3c2)cc(OC)c1OC | 32.3%
CCOC(=O)/C(=C(/C)NCC(C)C)c1cc(O)c(O)c2c(C)cc(=O)[nH]c12 | 83%
COc1ccc(/C=C2\c3cc(OC)c(OC)c(OC)c3CC[C@@H]2O)cc1F | 8.31% (active)
O=c1oc2c(cc1-c1ccccc1)c[n+]([O-])c1ccccc21 | 94.6%
CN1C(=O)/C(=C/c2ccc(C(=O)Nc3ncc(Cc4cccc(C(F)(F)F)c4)s3)cc2)SC1=S | 26.9%
